{"source": "PubChem BioAssay", "data": [{"molecular_target": "E3 ubiquitin-protein ligase XIAP (Homo sapiens) (UniProt P98170)", "sequence (P98170 whole entry, looked up)": "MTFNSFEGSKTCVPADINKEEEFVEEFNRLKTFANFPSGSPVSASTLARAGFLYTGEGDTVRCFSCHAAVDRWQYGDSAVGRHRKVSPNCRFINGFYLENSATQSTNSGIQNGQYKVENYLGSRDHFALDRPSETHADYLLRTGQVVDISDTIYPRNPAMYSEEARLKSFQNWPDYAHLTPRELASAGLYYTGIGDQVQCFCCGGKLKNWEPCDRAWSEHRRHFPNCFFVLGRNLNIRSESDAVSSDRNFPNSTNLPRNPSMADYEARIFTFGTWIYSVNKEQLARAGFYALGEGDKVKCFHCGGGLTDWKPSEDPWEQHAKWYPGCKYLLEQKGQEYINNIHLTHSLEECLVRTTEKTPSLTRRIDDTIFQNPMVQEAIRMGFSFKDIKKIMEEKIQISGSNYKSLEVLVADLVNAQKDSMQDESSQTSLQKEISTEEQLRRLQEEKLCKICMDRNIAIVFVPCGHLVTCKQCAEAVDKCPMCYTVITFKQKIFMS", "experiment": "small molecules binding XIAP protein – biophysical, small-molecule microarray, fluorescence 635 nm, primary screen (AID 1181);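 further: score merges 667 nm emission and signal to noise over triplicate slides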", "settings": "higher = more signal", "values": [{"smiles": "CN1C(=O)C2C=CC(C(O)c3cccc4ccccc34)N(N3CCCCC3)C2C1=O", "note": "(centres undefined)", "composite z-score": 0.0077}, {"smiles": "C=CCOC(=O)[C@H]1[C@@H]2C(=O)O[C@@H](c3ccccc3)[C@@H](c3ccccc3)N2[C@@H](c2ccc(OCCOC(=O)[C@@H]3C[C@@H]4C(=O)N5CCC[C@H]5C(=O)N4[C@@H]3c3ccc(O)cc3)cc2)[C@]12C(=O)Nc1ccc(I)cc12", "composite z-score": -0.083}, {"smiles": "O=C1C2C=CC(C(O)c3ccccc3)N(Nc3ccccc3F)C2C(=O)N1c1ccccc1", "note": "(centres undefined)", "composite z-score": 0.258}, {"smiles": "CN(C)c1ccc(C(O)C2C=CC3C(=O)N(c4ccccc4)C(=O)C3N2Nc2ccc([N+](=O)[O-])cc2)cc1", "note": "(centres undefined)", "composite z-score": -0.359}, {"smiles": "[N-]=[N+]=NCc1ccccc1[C@H]1OC(c2ccc(OCCCO)cc2)=N[C@@]1(CCS(=O)(=O)c1ccccc1)C(=O)N1CCCCC1", "composite z-score": 0.0593}, {"smiles": "C=CCOC(=O)[C@H]1[C@@H]2C(=O)O[C@@H](c3ccccc3)[C@@H](c3ccccc3)N2[C@@H](c2ccc(OCCOC(=O)[C@@H]3C[C@@H]4C(=O)N[C@@H](CCCCNC(C)=O)C(=O)N4[C@@H]3c3ccc(O)cc3)cc2)[C@]12C(=O)Nc1ccc(I)cc12", "composite z-score": 0.026}, {"smiles": "COc1cc2c(cc1OC)CN(C(=O)[C@@H]1[C@H]3C(=O)O[C@H](c4ccccc4)[C@H](c4ccccc4)N3[C@H](c3ccc(OCCO)cc3)[C@@]13C(=O)Nc1ccc(C#CC4(O)CCCCCC4)cc13)CC2", "composite z-score": -0.0382}, {"smiles": "C=C(/C(=C/C[C@H](OC(C)=O)c1ccccc1OCCO)c1cc(C(=O)OC)ccc1OC)C(C)C", "composite z-score": 0.13}, {"smiles": "CCOC(=O)C[C@H]1[C@H](OC(=O)c2cc3ccccc3oc2=O)[C@@H](NC(=O)c2ccc(-c3ccccc3)cc2)c2cc(OCCCO)ccc2N1C(=O)c1ccc2ccccc2n1", "composite z-score": 0.023}]}]}
